The source of these data is PubChem BioAssay (NCATS).

Assay [1] is described as follows: Primary qHTS for inhibitors of nuclear receptor binding SET domain protein 2 (NSD2) in an RCH-ACV wild type WT cells (2C) (AID 1645877). For activity change, negative = cell killing: % is set by controls: 0 for no effect and ±100 for the full control effect. Note: nearly all actives have a fitted effect of over 70% in size. Note: potency is the fitted concentration of half-maximal effect.
For assay [2], the target named is Glutathione peroxidase 1 (Homo sapiens) (UniProt P07203). In words: Primary qHTS Assay for Inhibitors of Recombinant Selenoprotein Glutathione Peroxidase 1 (GPX1) (AID 1845191). For activity, negative = inhibition: % is set by controls: 0 for no effect and ±100 for the full control effect. Note: nearly all actives have a fitted effect of over 65% in size. In outline:
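NADPH consumption tracked by fluorescence at 340/450 nm between t=0 and t=15 min, room temperature. Final mix: 10 nM GPX1, 100 nM glutathione reductase, 1 mM GSH, 0.5 mM NADPH, 0.5 mM cumene hydroperoxide, 0.01% BSA; 30 min compound–enzyme preincubation.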

Assay [3] has as its target Phospholipid hydroperoxide glutathione peroxidase GPX4 (Homo sapiens) (UniProt P36969). The experiment in a line: Primary qHTS Assay for Inhibitors of Recombinant Selenoprotein Glutathione Peroxidase 4 (GPX4) (AID 1845192). For activity change, negative = inhibition: series mostly up to about 50 µM; % is set by controls: 0 for no effect and ±100 for the full control effect. Note: nearly all actives have a fitted effect of over 65% in size. In outline:
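NADPH consumption followed by fluorescence at 340/450 nm, t=0 and after 15 min at room temperature. Reaction started with cumene hydroperoxide (0.5 mM final) after 30 min compound–GPX4 preincubation; final 200 nM GPX4, 100 nM GR, 1 mM GSH, 0.5 mM NADPH.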
On the technique in general: qHTS replaces the single test concentration by a dilution series.

Assay [4] addresses Luciferin 4-monooxygenase (Photinus pyralis) (UniProt P08659). The experiment in a line: Primary firefly luciferase (FLuc) qHTS assay for identification of artifact compounds. (AID 1845220).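 For activity change, negative = inhibition: series mostly up to about 54 µM; plate controls were DMSO vehicle for no effect and no enzyme for full effect.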 Note: nearly all actives have a fitted effect of over 60% in size. The essentials:
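Compounds sat 15 min at room temperature with 10 uM luciferin and 10 uM ATP (pH 7.6 Tris acetate). Firefly luciferase (10 nM final) was then added, and luminescence was read 5 min later. Data normalized to no-enzyme and DMSO controls were Hill-fitted.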

Assay [5] in a line: Primary fluorescence-based thiol-reactive (MSTI) qHTS assay for identification of artifact compounds. (AID 1845221).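 For activity change, negative = thiol reactive: series mostly up to about 54 µM; thiol-reactive compounds lower the probe fluorescence signal.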 Note: nearly all actives have a fitted effect of over 65% in size. Note: potency is the fitted concentration of half-maximal effect. The essentials:
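Curve-fitted percent inhibition (4-parameter Hill) derived from fluorescence, Ex 525/Em 598 nm, scaled with Acetyl-MSTI and MSTI; 1 h incubation at room temperature.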

The subject of assay [6] is Nanoluciferase (engineered Oplophorus gracilirostris luciferase). The experiment in a line: Primary Nanoluciferase (NLuc) qHTS assay for identification of artifact compounds. (AID 1845222).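 Note: series mostly up to about 54 µM; 0% = DMSO and -100% = no enzyme.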 In outline:
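Luminescence from secreted NLuc (filtered, 1:55-diluted S16 cell medium) read 5 min after Nano-Glo substrate; compounds preincubated 15 min, RT. Hill fits of inhibition normalized to DMSO and no-enzyme.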

Assay [7] in a line: Primary redox qHTS assay for identification of artifact compounds. (AID 1845223).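 Note: 0% = DMSO and 100% = reference compound.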 The essentials: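 Redox-cycling detection via DTT (250 uM final) oxidation coupled to Amplex Red (25 uM)/HRP (250 mU/mL) in HBSS. 15 min preincubation plus 30 min after DTT, room temperature. Ex/Em 525/598 nm; 4-parameter Hill fit against DMSO and 10 uM DA3003.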

SMILES strings stand for the structures. Unmarked numbers belong to inactive results. Inconclusive results are not listed. Activity calls are given as the source filed them. Calls come from the whole dose curve; as a rule, active = well fitted curve in the direction sought with a large enough effect; inconclusive = small, poorly fitted or top-dose-only effect, or another doubt; inactive = no such curve, though single readings can be large; an effect the other way counts as inactive or inconclusive.

Glutathione peroxidase 1 (Homo sapiens), sequence (P07203 whole entry, looked up): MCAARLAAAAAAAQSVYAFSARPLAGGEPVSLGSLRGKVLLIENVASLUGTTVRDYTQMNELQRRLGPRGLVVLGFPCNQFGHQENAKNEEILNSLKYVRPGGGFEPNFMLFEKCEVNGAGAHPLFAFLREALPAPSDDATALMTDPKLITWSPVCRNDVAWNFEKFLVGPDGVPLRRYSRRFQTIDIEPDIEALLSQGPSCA
Phospholipid hydroperoxide glutathione peroxidase GPX4 (Homo sapiens), sequence (P36969 whole entry, looked up): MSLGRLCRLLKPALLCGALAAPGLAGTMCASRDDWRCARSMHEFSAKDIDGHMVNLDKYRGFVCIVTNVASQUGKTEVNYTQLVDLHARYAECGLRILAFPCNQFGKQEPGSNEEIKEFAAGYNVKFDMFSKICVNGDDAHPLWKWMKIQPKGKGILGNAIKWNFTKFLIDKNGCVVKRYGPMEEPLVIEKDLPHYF

For `O=C(O)c1cccc(S(=O)(=O)N2CCc3ccccc3C2)c1`, the Potency result in assay [1], in assay [2], in assay [3], in assay [4], in assay [5] and in assay [6] was “inactive” each time. Also, in assay [7], the Potency result was “inactive”.
For the molecule `CO[C@H]1C[C@@H]2CC[C@@H](C)[C@@](O)(O2)C(=O)C(=O)N2CCCC[C@H]2C(=O)O[C@H]([C@H](C)C[C@@H]2CC[C@@H](OP(C)(C)=O)[C@H](OC)C2)CC(=O)[C@H](C)/C=C(\C)[C@@H](O)[C@@H](OC)C(=O)[C@H](C)C[C@H](C)/C=C/C=C/C=C/1C`, the Potency in assay [1] is 0.0468 µM (active). Further, the Potency result in assay [2], in assay [3], in assay [4], in assay [5], in assay [6] and in assay [7] was “inactive” throughout.
`C/C(=C\CCC(C)CCO)C(=O)O[C@@H]1[C@@H](O)[C@H](OC2OC=C(C(=O)O)C3CCC(C)(O)C23)O[C@H](CO)[C@H]1O` (stereo not given in full): the Potency result in assay [1], in assay [2], in assay [3], in assay [4], in assay [6] and in assay [7] was “inactive” throughout. Besides, the Potency in assay [5] is 8.22 µM (active).
As for `Nc1nc2c(ncn2[C@@H]2O[C@H](CO)[C@@H](O)[C@H]2O)c(=O)[nH]1`, the Potency result in assay [1], in assay [2], in assay [3], in assay [4], in assay [5] and in assay [6] was “inactive” in each case. In addition, the Potency result in assay [7] is “inactive”.
Consider `O=C1C=CC2OC(c3ccccc3)C(O)C2O1` (stereo not given), for which the Potency is 4.59 µM (active) in assay [1] and 23.8 µM (active) in assay [5]. Further, the Potency result in assay [2], in assay [3], in assay [4], in assay [6] and in assay [7] was “inactive” each time.
Turning to `C=C(CCC1=C(C)[C@H]2[C@H](CC3[C@@H]4CC=C5C[C@@H](O)C[C@@H](O)[C@]5(C)C4[C@H](O)C[C@@]32C)O1)CO[C@@H]1O[C@H](CO)[C@@H](O)[C@H](O)[C@H]1O` (stereo not given in full), the Potency in assay [1] was 0.963 µM (active). The Potency entry in assay [2], in assay [3], in assay [4], in assay [5], in assay [6] and in assay [7] was “inactive” each time.
Take `C[C@H]1CC[C@@H]2N(C1)C[C@@H]1[C@H]([C@@H](O)[C@H](O)[C@]3(O)[C@H]1C[C@@]14OC5(O)[C@@H](C[C@@H](O)[C@@H]31)[C@]4(C)CC[C@@H]5O)[C@]2(C)O`: the Potency result in assay [1], in assay [2], in assay [3], in assay [4], in assay [5] and in assay [6] was “inactive” in each case. Also, in assay [7], the Potency result was “inactive”.
For `CC(C)=CCC/C(C)=C/CC/C(C)=C/COC1OC(COC2OCC(OC3OCC(O)C(O)C3O)C(O)C2O)C(O)C(OC2OC(C)C(OC3OC(C)C(OC4OCC(OC5OC(C)C(O)C(O)C5O)C(O)C4O)C(O)C3O)C(O)C2O)C1O` (stereo not given), the outcome in assay [1] is “inactive [at 9.23 µM]”; in assay [4], “inactive [at 11.6 µM]”. The activity, negative = inhibition in assay [2] is 1.32% [at 9.52 µM]; in assay [6], -0.192% [at 11.6 µM]. In assay [3], the activity change, negative = inhibition was 4.38% [at 9.73 µM]. In addition, in assay [5], the activity change, negative = thiol reactive is 139% [at 11.5 µM]. Besides, the redox activity (% of DA3003) in assay [7] was 11.7% [at 11.5 µM].
Take `C=CC1(C)C=C2CCC3C(C)(C)C(O[C@@H]4O[C@@H](CO)[C@H](O)[C@H]4O)CCC3(C)C2CC1O[C@@H]1O[C@H](C)[C@H](O)[C@H](O)[C@H]1O` (stereo not given in full): the Potency entry in assay [1], in assay [2], in assay [3], in assay [4], in assay [5] and in assay [6] was “inactive” each time. Also, the Potency entry in assay [7] is “inactive”.
As for `CC1(C)CCCC2(C)C=C(C(=O)O)C(O)CC12` (stereo not given), the Potency entry in assay [1], in assay [2], in assay [3], in assay [4], in assay [5] and in assay [6] was “inactive” throughout. The Potency result in assay [7] was “inactive”.
For the molecule `CC1=C2C[C@H]3O[C@@]3(C)CCC3O[C@@]3(C)C[C@@]2(O)OC1=O` (stereo not given in full), the Potency result in assay [1], in assay [2], in assay [3], in assay [4], in assay [5] and in assay [6] was “inactive” throughout. In addition, the Potency result in assay [7] was “inactive”.
As to `C=C1CCC2C(C)(COC(C)=O)CCCC2(C)C1CCC(C)CC(=O)O` (stereo not given), the Potency result in assay [1], in assay [2], in assay [3], in assay [4], in assay [5] and in assay [6] was “inactive” in each case. Moreover, in assay [7], the Potency result is “inactive”.
For `CCc1cccc(CC)c1NC(=O)c1nn(C)c2c1CCc1cnc(Nc3ccc(C(=O)NC4CCN(C)CC4)cc3OC(F)(F)F)nc1-2`, in assay [1], the Potency was 1.78 µM (active). Moreover, the Potency result in assay [2], in assay [3], in assay [4], in assay [5], in assay [6] and in assay [7] was “inactive” throughout.
As to `CC(CCC1(O)OC2CC3C4CCC5CC(O[C@@H]6O[C@H](CO)[C@@H](O)[C@H](O)[C@H]6O[C@@H]6O[C@@H](C)[C@H](O)[C@@H](O)[C@H]6O)C(O)CC5(C)C4CCC3(C)C2C1C)CO[C@@H]1O[C@H](CO)[C@@H](O)[C@H](O)[C@H]1O` (stereo not given in full), the activity change, negative = cell killing in assay [1] was -13.5% [at 9.23 µM]. The Potency entry in assay [2] and in assay [3] was “inactive” each time. Moreover, the activity change, negative = inhibition in assay [4] is -2.32% [at 11.6 µM]. Besides, the activity change, negative = thiol reactive in assay [5] is 141% [at 11.5 µM]. Moreover, the activity, negative = inhibition in assay [6] was 2.24% [at 11.6 µM]. Also, the redox activity (% of DA3003) in assay [7] was 15.2% [at 11.5 µM].
In the case of `O=C(O)/C=C/c1ccc(O)c(O[C@@H]2O[C@H](CO)[C@@H](O)[C@H](O)[C@H]2O)c1`, the Potency result in assay [1], in assay [2], in assay [3], in assay [4], in assay [6] and in assay [7] was “inactive” in each case. In addition, the Potency in assay [5] was 4.65 µM (active).
